The results in this text go back to PubChem BioAssay (NCATS).

Assay [1] deals with Calcium and integrin-binding protein 1 (Homo sapiens) (UniProt Q99828). The assay can be described thus: Primary qHTS for Identification of Calcium Integrin Binding Protein 1 (CIB1) Competitor (AID 1508620).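 Note: GST tagged CIB1 binding a fluorescein labelled alphaIIb integrin peptide tracer; top concentration of the series differs between compounds.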 The procedure, abridged: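 CIB1-GST (1 uM final) and compound incubated 15 min at room temperature before adding FITC-alphaIIb peptide tracer (100 nM final). Competition for binding read by fluorescence polarization (ex 480, em 540) after another 15 min at room temperature.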
Chain of Calcium and integrin-binding protein 1 (Homo sapiens) (Q99828 whole entry, looked up): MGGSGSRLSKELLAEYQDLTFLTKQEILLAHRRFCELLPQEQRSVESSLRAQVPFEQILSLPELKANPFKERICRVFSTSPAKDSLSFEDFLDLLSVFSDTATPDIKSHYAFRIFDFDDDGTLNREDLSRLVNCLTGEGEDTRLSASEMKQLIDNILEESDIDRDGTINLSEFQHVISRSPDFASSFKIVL

Assay [2] is described as follows: Primary qHTS for inhibitors of nuclear receptor binding SET domain protein 2 (NSD2) in an isogenic RCH-ACV NSD2 p.E1099K mutant (9B) (AID 1645876). Note: nearly all actives have a fitted effect of over 70% in size. Note: potency is the fitted concentration of half-maximal effect.

Each structure is given as a SMILES string. Records with an inconclusive call do not appear. A call without a number means that no potency is given here. Active and inactive are the calls of the source. Calls come from the whole dose curve; as a rule, active = well fitted inhibition curve with a large enough effect; inconclusive = small, poorly fitted or top-dose-only effect; inactive = flat fitted curve, though single readings scatter.

In the case of `CC(=O)O[C@@H]1[C@@H](OC(=O)/C=C/c2ccccc2)[C@@H](OC(C)=O)[C@H](O[C@H]2[C@@H]3C=CO[C@@H](O[C@@H]4O[C@H](CO)[C@@H](O)[C@H](O)[C@H]4O)[C@@H]3[C@@]3(CO)O[C@@H]23)O[C@H]1C`, the Potency entry in assay [1] and in assay [2] was “inactive” in each case.
As to `CCCCC1CCN(CCCC(=O)c2ccccc2C)CC1`, in assay [1], the Potency entry was “inactive”. For the same molecule, in assay [2], the Potency was 20500 nM (active).
As for `C=C1C(=O)OC2/C=C(\CO)CC/C=C(\C=O)CC(OC(=O)CC(C)C)C12` (stereo unspecified), the Potency result in assay [1] is “inactive”. The Potency in assay [2] was 4010 nM (active).
The corresponding values for `C=C1CN(Cc2ccc(C(=O)Nc3ccccc3N)cc2)C(=O)c2ccccc21` are “inactive” and 230 nM (active).
The corresponding values for `C[C@@H]1CC[C@@]2(OC1)O[C@H]1C[C@H]3[C@@H]4CC=C5C[C@@H](O)CC[C@]5(C)[C@H]4CC[C@]3(C)[C@H]1[C@@H]2C` are “inactive” and “inactive”.
Turning to `CC(O)/C=C/C1OC(=O)CC1Nc1ccc(C(=O)O)cc1` (stereo unspecified), the Potency result in assay [1] and in assay [2] was “inactive” in each case.
Take `COc1cc(-c2ncn(/C=C\C(=O)OC(C)C)n2)cc(C(F)(F)F)c1`: in assay [1], the Potency entry was “inactive”. Moreover, in assay [2], the Potency was 129 nM (active).
On to `C=CC1(C)C=C2CCC3C(C)(C)C(O[C@@H]4O[C@@H](CO)[C@H](O)[C@H]4O)CCC3(C)C2CC1O[C@@H]1O[C@H](C)[C@H](O)[C@H](O)[C@H]1O` (stereo partly specified), for which the Potency entry in assay [1] and in assay [2] was “inactive” each time.
For the molecule `COC(=O)Cc1cc2c(c([N+](=O)[O-])c1)N(C(=O)CC[C@H](N)C(=O)O)CC2`, the Potency entry in assay [1] and in assay [2] was “inactive” in each case.
As for `Cc1cn(C2C=CC(CO)O2)c(=O)[nH]c1=O` (stereo unspecified), the Potency result in assay [1] and in assay [2] was “inactive” throughout.
In the case of `O=C(/C=C/c1ccc(O)cc1)OC1[C@H](O)CC(O)(C(=O)O)C[C@H]1O` (stereo partly specified), the Potency result in assay [1] and in assay [2] was “inactive” throughout.
For `CC[C@H](C)[C@H](NC(=O)[C@H]([C@@H](C)CC)N(C)C(C)=O)C(=O)N[C@H](C(=O)N[C@@H](CC(C)C)C(=O)[C@@]1(C)CO1)[C@@H](C)O`, the Potency result in assay [1] was “inactive”. Further, the Potency in assay [2] was 12.9 nM (active).
The corresponding values for `CC1CC(O)C2(OC1=O)OC1C(O)C3C4CCC5CC(OC6OC(CO)C(O)C(O)C6OC6OC(C)C(O)C(O)C6O)CCC5(C)C4CCC3(C)C1C2C` (stereo unspecified) are “inactive” and “inactive”.
